This note sets out measurements from PubChem BioAssay AID1259373 (The Scripps Research Institute Molecular Screening Center, 2018).

The nature of the test: AlphaScreen optical interference compounds, dose response, counter-screen, biochemical, HTS (AID 1259373). Conditions: AlphaScreen optical interference counterscreen, cell-free. (In general: Alpha assays give light when donor and acceptor beads are brought close together.)

Each structure is given as a SMILES string. The list shows a part of the results. Unmarked numbers belong to inactive results. No rule for the calls is given here.

In the case of `CCc1ccc(NC(=O)CS(=O)CC(=O)NCCCc2ccccc2)cc1` (centres undefined), the IC50 – broadly, the point on the concentration scale where inhibition reaches its midpoint – is greater than 6.48 µM.

As to `C[C@@H](OCc1ccccc1)[C@@H]1NC(=O)[C@H]2CN(C(=O)Nc3cccc(F)c3)CCN2C1=O`, the IC50 is greater than 6.48 µM.

In the case of `O=C(Cc1cccs1)N/N=C\C=C\c1ccco1`, the IC50 is greater than 6.48 µM.

For `COc1ccc2c(c1)CC(c1nc(Nc3ccc4cnccc4c3)c3ccccc3n1)CO2` (centres undefined), the IC50 is greater than 6.48 µM.

`COc1ccc2c(c1)CC(C(=O)Nc1ccc(-c3cn[nH]c3)cc1OCC(N)=O)CO2` (centres undefined): the IC50 is greater than 6.48 µM.

Turning to `c1cc2c(cc1CNc1nc(Nc3ccc(N4CCOCC4)cc3)c3ncn(C4CCCCC4)c3n1)OCO2`, the IC50 was greater than 6.62 µM.

Regarding `CC[C@@H]1NC(=O)[C@H]2CN(C(=O)NCc3ccccc3)CCN2C1=O`, the IC50 is greater than 6.48 µM.

For `NC(=O)COC(=O)/C=C/c1ccc(I)o1`, the IC50 was greater than 7.27 µM.

Take `CCOc1ccccc1N1CCN(Cc2cc(OC)c(O)c([N+](=O)[O-])c2)CC1`: the IC50 is greater than 6.48 µM.

For `Cc1ccc(NC(=O)COC(=O)CCC(=O)Nc2sc3c(c2C(N)=O)CCC3)cc1F`, the IC50 was greater than 6.95 µM.

As to `COc1ccc2c(c1)CC(C(=O)Nc1ccc(-c3cn[nH]c3)cc1OCc1ccccc1)CO2` (centres undefined), the IC50 was greater than 6.48 µM.

For the compound `COc1cc(N2CCOCC2)ccc1Nc1cc(Nc2ccccc2-n2cccn2)c(C(F)(F)F)cn1`, the IC50 was greater than 6.48 µM.

On to `O=C(Nc1ccc(-c2ccncc2)c(C(F)(F)F)c1)C1COc2ccccc2O1` (centres undefined), for which the IC50 was greater than 6.48 µM.

Take `C/C(N)=C(/C#N)C(=O)COC(=O)c1c2c(nc3ccccc13)/C(=C/c1ccco1)CC2`: the IC50 is greater than 6.27 µM.
